Bioassay records deposited in PubChem by several laboratories.
A selection: hits, their analogues and other compounds. The true share with any hit is near 0.94%.
MMP-13 inhibitor: inhibitors of human MMP13; P45452; MMP-13 fTHP FRET cleavage, Mca fluorescence; inhibition, % at 4 µM; hit rate 0.07% among 65,000;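 active = inhibition above the mean of compound-free control plate wells plus 3 SD, cut at about 14% in these data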;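 also: 0% = DMSO wells and 100% = wells with reference MMP-13 inhibitor after basal subtraction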
Her2 expr inh: lowers expression of human Her2 kinase | P04626 | SKBR-3 HER2 protein level, AlphaScreen, 18-24 h; hits give low values | HER2 level % of control, % at 10 µM | hit rate 0.69% among 65,000 | AID 645;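 active = HER2 level under 5% of the carrier-only control; inconclusive = no clear call, values can overlap the other calls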;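 also: 100% = DMSO carrier and 0% = 500 nM PU-H71 HSP90 inhibitor; lower value means stronger loss of Her2 protein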
Target sequence (P04626 whole entry, looked up): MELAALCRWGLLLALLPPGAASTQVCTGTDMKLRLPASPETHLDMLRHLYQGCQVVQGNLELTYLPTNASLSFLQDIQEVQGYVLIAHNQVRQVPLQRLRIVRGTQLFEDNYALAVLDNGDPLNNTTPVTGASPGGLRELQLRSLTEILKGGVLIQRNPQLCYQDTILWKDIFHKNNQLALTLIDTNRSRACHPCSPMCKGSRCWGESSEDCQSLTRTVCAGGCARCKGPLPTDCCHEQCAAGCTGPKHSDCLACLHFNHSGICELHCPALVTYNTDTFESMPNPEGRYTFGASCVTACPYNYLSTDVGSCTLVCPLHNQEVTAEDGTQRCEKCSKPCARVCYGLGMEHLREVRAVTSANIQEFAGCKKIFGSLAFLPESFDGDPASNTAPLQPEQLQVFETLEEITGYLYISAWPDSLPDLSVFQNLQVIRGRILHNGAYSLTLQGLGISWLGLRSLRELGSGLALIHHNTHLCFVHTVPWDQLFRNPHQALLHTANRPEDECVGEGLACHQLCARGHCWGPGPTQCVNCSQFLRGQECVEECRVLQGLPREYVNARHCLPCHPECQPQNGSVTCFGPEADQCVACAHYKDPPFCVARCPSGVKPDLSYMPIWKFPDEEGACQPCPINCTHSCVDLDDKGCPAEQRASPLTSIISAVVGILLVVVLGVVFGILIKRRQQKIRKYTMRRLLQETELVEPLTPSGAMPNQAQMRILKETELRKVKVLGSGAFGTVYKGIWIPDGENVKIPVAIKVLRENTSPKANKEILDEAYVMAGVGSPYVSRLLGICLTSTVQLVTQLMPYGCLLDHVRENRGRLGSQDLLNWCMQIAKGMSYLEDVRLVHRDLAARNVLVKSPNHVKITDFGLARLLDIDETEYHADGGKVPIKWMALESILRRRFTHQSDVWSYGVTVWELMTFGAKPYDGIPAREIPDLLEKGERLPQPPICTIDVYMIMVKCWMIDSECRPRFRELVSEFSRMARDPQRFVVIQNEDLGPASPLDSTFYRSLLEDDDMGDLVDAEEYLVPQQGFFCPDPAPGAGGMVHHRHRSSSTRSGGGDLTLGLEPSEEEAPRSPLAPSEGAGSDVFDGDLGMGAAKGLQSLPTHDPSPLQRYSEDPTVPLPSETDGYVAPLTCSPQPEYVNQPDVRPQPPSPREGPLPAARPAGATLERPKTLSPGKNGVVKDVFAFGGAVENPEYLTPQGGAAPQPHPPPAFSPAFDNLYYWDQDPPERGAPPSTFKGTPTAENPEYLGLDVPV
SK-BR-3 tox 24h: SK-BR-3 proliferation inhibitors; SK-BR-3 viability, CellTiter-Glo ATP luminescence, 24 h; hits give low values; AID 847; viability, % at 10 µM; hit rate 0.47% among 41,000;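 active = viability at or below the median of all test compounds minus 3 SD, in both replicates if run twice, cut at about 45% in these data; inconclusive = duplicate replicates that disagree with each other; inactive = viability above that cutoff in every replicate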;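 also: 100% = median untreated cell wells and 0% = median positive control drug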
* = called active by the depositor.

Results for O=C(CC(C(=O)N1CCc2ccccc21)n1ccnc1)N1CCc2ccccc2C1 (stereo unspecified) ?
MMP-13 inhibitor: -3.1; Her2 expr inh: 114.8

What do the screens show for `CCCc1nc2oc3c(N4CCNCC4)ncnc3c2c2c1CCCC2`?
MMP-13 inhibitor: -83.3; Her2 expr inh: -14.7*; SK-BR-3 tox 24h: 70.7

How did CC(C)C[C@H](N)c1nnc(S(=O)(=O)Cc2cccc(F)c2)o1 do in these assays?
MMP-13 inhibitor: 2.2; Her2 expr inh: 74.4; SK-BR-3 tox 24h: 97.0

Results for Cn1c(Cn2c(=O)sc3ccccc32)nnc1SCC(=O)N1CCOCC1 ?
MMP-13 inhibitor: 1.2; Her2 expr inh: 89.4

How did CC[C@@H](C)[C@H](NC(=O)OC(C)(C)C)c1nnc(S(=O)(=O)Cc2cc(C)ccc2C)o1 do in these assays?
MMP-13 inhibitor: 10.6; Her2 expr inh: -12.6*; SK-BR-3 tox 24h: 96.9

How did C=CCn1c(SCc2nc3ccccc3c(=O)[nH]2)nnc1-c1cc2cc(Cl)ccc2o1 do in these assays?
MMP-13 inhibitor: 2.4; Her2 expr inh: 3.3*; SK-BR-3 tox 24h: inconclusive

Results for COc1ccc(-n2c(Cn3c(=O)sc4ccccc43)nnc2SCC(=O)N2CCOCC2)cc1 ?
MMP-13 inhibitor: 1.5; Her2 expr inh: -17.3*

What do the screens show for `CCC(=O)Nc1ccc(OC)cc1OC`?
MMP-13 inhibitor: -3.6; Her2 expr inh: 109.1; SK-BR-3 tox 24h: 92.2

What do the screens show for `O=c1[nH]c(=O)n(C2CCCO2)cc1Br` (stereo unspecified)?
MMP-13 inhibitor: -1.0; Her2 expr inh: 121.9; SK-BR-3 tox 24h: 104.5

How did COc1ccc2c(c1OC)C(=O)OC2Nc1ccccc1S(=O)(=O)C(F)F (stereo unspecified) do in these assays?
MMP-13 inhibitor: -1.0; Her2 expr inh: -20.8*; SK-BR-3 tox 24h: 97.4

Results for COc1ccc(C2(O)CCN(C(=O)NC3CCCCC3)CC2)cc1 ?
MMP-13 inhibitor: -2.1; Her2 expr inh: 115.9

Results for Cc1nnc(SC(=O)N2c3ccccc3Sc3ccccc32)s1 ?
MMP-13 inhibitor: 2.9; Her2 expr inh: 0.9*

How did CCOC(=O)c1c(NC(=O)CN2CCOCC2)sc2c1CC(C)(C)OC2 do in these assays?
MMP-13 inhibitor: 2.7; Her2 expr inh: 73.6; SK-BR-3 tox 24h: 88.1

How did O=C(NCc1ccc2c(c1)OCO2)C1CCN(C(=O)Nc2ccc(Cl)cc2)CC1 do in these assays?
MMP-13 inhibitor: -3.5; Her2 expr inh: 69.2; SK-BR-3 tox 24h: 94.5

Results for CS(=O)(=O)c1nc(-c2cccs2)cc(C(F)(F)F)n1 ?
MMP-13 inhibitor: -58.0; Her2 expr inh: -24.0*; SK-BR-3 tox 24h: 21.8*

Results for CCn1c(C(=O)Nc2ccsc2C(=O)OC)cc2sc(Cl)cc21 ?
MMP-13 inhibitor: -8.4; Her2 expr inh: 29.0

Results for CCOC(=O)C1=C(C)Nc2nnnn2C1c1ccc(OC)c(Br)c1 (stereo unspecified) ?
MMP-13 inhibitor: -10.3; Her2 expr inh: 109.8

What do the screens show for `Cc1cccc(NC(=O)c2cc(-c3ccco3)nc3ccccc23)n1`?
MMP-13 inhibitor: -67.0; Her2 expr inh: 82.5

Results for CCSC1(SCC)N=C(N)C2(C#N)C(c3ccccc3)NC3=C(CCC3)C12C#N (stereo unspecified) ?
MMP-13 inhibitor: 4.8; Her2 expr inh: 91.0; SK-BR-3 tox 24h: 88.2

Results for CCOC(=O)CSc1nnc(-c2ccco2)n1-c1ccccc1 ?
MMP-13 inhibitor: 9.9; Her2 expr inh: 124.0

How did CCN(CC)CC(O)Cn1c2ccccc2c2ccccc21 (stereo unspecified) do in these assays?
MMP-13 inhibitor: 0.1; Her2 expr inh: 64.4

How did CCOC(=O)CC1=C(C(=O)OCC)C(c2ccc(OC)cc2OC)C(C#N)=C(N)O1 (stereo unspecified) do in these assays?
MMP-13 inhibitor: -4.1; Her2 expr inh: -20.0*

How did Cc1nn2c(-c3ccncc3)nnc2c2ccccc12 do in these assays?
MMP-13 inhibitor: 2.0; Her2 expr inh: 97.7; SK-BR-3 tox 24h: 84.8

How did CCOc1ccc(C(=O)CCN2CCCCCC2)cc1 do in these assays?
MMP-13 inhibitor: -4.1; Her2 expr inh: 99.0; SK-BR-3 tox 24h: 105.7

Results for O=C(NCc1ccco1)C1(S(=O)(=O)c2ccc(Cl)cc2)CC1 ?
MMP-13 inhibitor: 0.8; Her2 expr inh: 87.2

How did CC(C)(C)OC(=O)N[C@@H](Cc1ccccc1)c1nnc(S(=O)(=O)Cc2cccc(F)c2)o1 do in these assays?
MMP-13 inhibitor: -0.5; Her2 expr inh: -16.4*; SK-BR-3 tox 24h: 126.8

Results for COCCN(CCOC)S(=O)(=O)c1ccc(C(=O)Nc2nnc(C)o2)cc1 ?
MMP-13 inhibitor: -0.5; Her2 expr inh: 104.2; SK-BR-3 tox 24h: 19.2*

Results for CS(=O)(=O)N(CC(=O)NC1CC2CCC1C2)c1cccc(C(F)(F)F)c1 (stereo unspecified) ?
MMP-13 inhibitor: 4.1; Her2 expr inh: 96.2; SK-BR-3 tox 24h: 94.1

Results for O=C(CN1CCN(C(=O)N2CCCCC2)CC1)Nc1ccc(F)cc1 ?
MMP-13 inhibitor: 0.3; Her2 expr inh: 96.6; SK-BR-3 tox 24h: 89.3

What do the screens show for `COCCN(CCOC)S(=O)(=O)c1ccc(C(=O)Nc2nc(C)c(C(C)=O)s2)cc1`?
MMP-13 inhibitor: -1.2; Her2 expr inh: 106.7; SK-BR-3 tox 24h: 96.0

How did Cc1[nH]c(=O)[nH]c(=O)c1CSc1nnc([C@@H](NC(=O)OC(C)(C)C)C(C)C)o1 do in these assays?
MMP-13 inhibitor: 2.7; Her2 expr inh: 109.0; SK-BR-3 tox 24h: 81.7

How did O=S(=O)(CCSc1ccccn1)c1nc2ccccc2s1 do in these assays?
MMP-13 inhibitor: 2.9; Her2 expr inh: -8.5*; SK-BR-3 tox 24h: 125.1

Results for CCCOc1ccc(C(=O)CCN2CCCCC2)cc1 ?
MMP-13 inhibitor: 3.3; Her2 expr inh: -19.6*; SK-BR-3 tox 24h: 85.2

Results for O=C(NCc1ccc2c(c1)OCO2)C1CCCN1C(=O)Nc1cccc(Cl)c1 (stereo unspecified) ?
MMP-13 inhibitor: 0.4; Her2 expr inh: 102.0; SK-BR-3 tox 24h: 33.7*

Results for Cc1cc(NC(=O)c2noc3c2CCCC3)n(-c2ccccc2)n1 ?
MMP-13 inhibitor: 7.2; Her2 expr inh: 89.6; SK-BR-3 tox 24h: 89.4

What do the screens show for `Cc1nn(-c2ccccc2)c2c1C1(C(=O)N(C(C)C)c3ccccc31)C(C#N)=C(N)O2` (stereo unspecified)?
MMP-13 inhibitor: 4.9; Her2 expr inh: 68.1; SK-BR-3 tox 24h: 87.2

How did CCCn1c(C)nc2c(c1=O)c1nc3ccccc3nc1n2-c1ccc2c(c1)OCCO2 do in these assays?
MMP-13 inhibitor: 4.3; Her2 expr inh: 95.1; SK-BR-3 tox 24h: 114.0

What do the screens show for `O=S(=O)(c1ccc(F)cc1)N(CCO)CC(O)Cn1c2ccccc2c2ccccc21` (stereo unspecified)?
MMP-13 inhibitor: 2.8; Her2 expr inh: -13.3*; SK-BR-3 tox 24h: inconclusive

What do the screens show for `Cc1cc(NC(=O)CCCS(=O)(=O)c2nc(-c3cccs3)cc(C(F)(F)F)n2)no1`?
MMP-13 inhibitor: -48.2; Her2 expr inh: -16.0*; SK-BR-3 tox 24h: 36.8*

What do the screens show for `Cc1cc(NC(=O)CSc2nc(-c3cccs3)cc(C(F)(F)F)n2)no1`?
MMP-13 inhibitor: -9.9; Her2 expr inh: 66.8; SK-BR-3 tox 24h: 91.9

Results for CCS(=O)(=O)CCSc1nc2ccccc2o1 ?
MMP-13 inhibitor: 0.7; Her2 expr inh: 89.2; SK-BR-3 tox 24h: 100.2

What do the screens show for `CCOc1cc(N2CCOCC2)c(OCC)cc1NC(=O)c1cc(-c2ccco2)nc2ccccc12`?
MMP-13 inhibitor: -1.4; Her2 expr inh: 23.5; SK-BR-3 tox 24h: 44.1*

Results for O=C(c1cn(CC(=O)N2CCCC2)c2ccccc12)C1CCCCC1 ?
MMP-13 inhibitor: -1.6; Her2 expr inh: 91.7; SK-BR-3 tox 24h: 107.4

Results for CCNc1nc2c(c(=O)n(Cc3ccccc3)c(=O)n2C)n1Cc1ccccc1 ?
MMP-13 inhibitor: -3.1; Her2 expr inh: 104.4; SK-BR-3 tox 24h: 74.8
